Source: PubChem
KDM5B inh: inhibitors of human KDM5B histone demethylase | Q9UGL1 | KDM5B demethylase, FDH-coupled NADH fluorescence (FDH is formaldehyde dehydrogenase) | Potency, µM (series often up to 57.7 µM), hits mostly inhibitors | 220,000 compounds, 2.6% hits | AID 1347165; active = well fitted inhibition curve with a large enough effect; also: nearly all actives have a fitted effect of over 70% in size
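Here, H3K4me3 peptide (12.5 µM in substrate mix) is demethylated by KDM5BΔAP, 200 nM final, after 10 min compound exposure. Formaldehyde product is coupled through FDH (0.25 U/mL in mix) to NADH fluorescence; 30-min ΔRFU feeds dose-response curves.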
Large screens that a line does not name were inactive. This excerpt belongs to a sample that is enriched for hits.

Cc1cccc(C)c1-c1nc(C(=O)NCc2ccsc2)n2ccccc12	KDM5B inh 32µM
COc1cc(-c2cc3c(nc2OC)nc(CC2CC2)n3C)ccn1	KDM5B inh 40µM
COc1ccc(NC(=O)c2cc3n(n2)CC(c2ccc(Cl)cc2)OC3)cc1 (stereo not given)	none
O=C(OCC(=O)N1CCCCC1)c1ccc2c(c1)S(=O)(=O)c1ccccc1C2=O	none
Cn1nc(-c2nncn2CC2CC2)c2c1CCN(C(=O)c1nn(C)c3ccccc13)C2	none
COC(=O)[C@@H]1Cc2c([nH]c3ccccc23)[C@H]2C[C@@H](NCCO)C[C@@H](c3ccccc3F)N21	KDM5B inh 28.2µM
COc1ccc2cc(CNC(=O)CNC(=O)c3ccc(C(F)(F)F)cc3)ccc2c1	none
CCc1noc(C)c1C(=O)N1CC[C@@]2(O)CCN(S(C)(=O)=O)C[C@H]2C1	none
COC(=O)c1sc(S(=O)(=O)Nc2cc(F)ccc2C)c(C(=O)OC)c1C	none
COc1cc(NC(=O)c2cnc(SC)nc2C(F)(F)F)cc(OC)c1	none
C=C(C)COc1ccc(C(=O)N2CCN3C(=O)CN(C)C(=O)C3C2)cc1 (stereo not given)	none
Cc1cccc(C)c1-c1nc(C(=O)N2CCCC2)n2ccccc12	KDM5B inh 39.8µM
COc1ccc(NC(=O)c2cc3n(n2)CC(c2ccc4c(c2)OCO4)OC3)c(OC)c1 (stereo not given)	KDM5B inh 35µM
COc1ccc2c(c1)CCN=C2C[C@H]1CN(C(=O)c2c(C)noc2C)CC[C@H]1CC(=O)O	KDM5B inh 22µM
COc1ccc(-c2ccc3ncc(Nc4cccc(Cl)c4)n3n2)cn1	none
O=C(Nc1ccccc1)c1cnc2n1CCN(Cc1c[nH]c3ccccc13)CC2	none
COCCN(C)C[C@@H]1CN(C(=O)c2cc3ccccc3s2)C[C@@H]1CO	none
COc1ccc(-c2noc(-c3nnn4c3COC(c3ccc(F)cc3)C4)n2)cc1F (stereo not given)	none
Cc1ccccc1NC(=O)c1nc2ccccc2nc1N1CCCCC1	none
CN(C)c1ccc2ncccc2c1	none
Cc1cn2nc(C(=O)N3CCC(C(=O)NC4CCCC4)CC3)cc2c(=O)[nH]1	none
COc1ccc(OCc2nc(C3CN(C(=O)Cc4c[nH]c5ccccc45)C3)no2)cc1	none
O=C(Cc1ccccc1)N1CCc2c(nc(-c3ccccc3)[nH]c2=O)C1	none
O=C(N[C@H](c1cccs1)C1CC(O)C1)c1ccc(N2CCOCC2)cc1 (stereo not given in full)	none
CNS(=O)(=O)c1ccc(CCC(=O)Nc2nc(C)c(C)s2)cc1	none
CCOCCCNC(=O)C1CCNCC1	none
CCOC(=O)c1sc(NC(=O)COc2c(C)cc(C)cc2C)nc1C	none
O=C(NCc1cccnc1)c1ccccc1Nc1ccccc1	none
COCCNc1ncccc1-c1noc([C@@H]2CCCN2C2CCC2)n1	KDM5B inh 32µM
CN(C(=O)CSc1nc2ccsc2c(=O)n1CCc1cccs1)c1ccccc1	none
O=C(O)c1nnn(-c2ccc(Br)cc2)c1C(F)(F)F	none
Cc1ccc(Sc2ccc(/C=C(\C#N)c3nc4ccccc4[nH]3)o2)cc1	none
CCOc1ccc(NC(=O)c2cnn(-c3ccc(F)cc3)c2-n2cccc2)cc1	none
CC(C)c1ccc(C(=O)Nc2cc(C(F)(F)F)ccc2Cl)cc1	none
Cc1ccc(S(=O)(=O)N2CCCN(C)c3ccccc32)c(C)c1	none
COc1ccc(Cn2nc(-c3ccc(F)cc3OC)ccc2=O)cc1	none
COc1ncccc1-c1ccnc(-c2nnc(C)n2Cc2ccccc2)c1	KDM5B inh 28µM
Cc1cccc(C(=O)N2CCN(Cc3nc(N)c4ccccc4n3)CC2)c1C	none
CCc1ccc(C(CNC(=O)c2nc(-c3ccccc3)oc2C)N(C)C)cc1 (stereo not given)	none
COc1ccc(NC(=O)c2ccc3c(c2)NC(C)(COc2ccccc2)CO3)cc1OC (stereo not given)	KDM5B inh 31.6µM
COc1ccc(-c2nc3cc(C)ccc3cc2CN2CCCC(OC)C2)cc1 (stereo not given)	KDM5B inh 25.1µM
C=CCN1CCCC(C(=O)OCC)C1 (stereo not given)	none
Cc1nc(-c2ccc(F)cc2)n(Cc2nc(-c3ccccc3)oc2C)c(=O)c1CCO	none
Cc1ccc(NC(=O)CC(C)(C(=O)O)c2ccccc2)c(C)c1 (stereo not given)	none
COCCNC(=O)c1ccc2c(c1)N(C)C(CC(=O)Nc1ccc(N)nc1)CO2 (stereo not given)	KDM5B inh 22µM
CN1CCN(c2ccc(-c3cn(C)c(=O)n4cc(COc5ccnn5C)nc34)cn2)CC1	KDM5B inh 40µM
O=C1OC(C(=O)Nc2cccc3cccnc23)Cc2ccccc21 (stereo not given)	none
CC(=O)c1c(C)[nH]c(C(=O)C(C)OC(=O)c2ccc(Cl)cc2F)c1C (stereo not given)	none
COC(=O)c1sccc1S(=O)(=O)Oc1ccc2c(C(F)(F)F)cc(=O)oc2c1	none
Fc1ccc(-c2ccc(CNCC3CCNCC3)o2)cc1Cl	none
COC(=O)[C@@H]1Cc2c([nH]c3ccccc23)[C@H]2C[C@@H](NCCCn3ccnc3)C[C@@H](c3ccccc3F)N21	KDM5B inh 25.1µM
CC(Nc1ccc(N2CCOCC2)cc1)c1nc2scc(-c3cccs3)c2c(=O)[nH]1 (stereo not given)	none
COc1ccc2c(C)c(C(=O)NCc3nc(-c4ncccn4)no3)oc2c1	none
Cc1cc(=O)oc2cc(OC(C)C(=O)NCc3cccnc3)c(Cl)cc12 (stereo not given)	none
O=C(O)CCC(=O)N1CCN(C2CCNCC2)C(=O)C1	none
Cc1cccc(NC(=O)c2cccc(OCc3c(C)noc3C)c2)c1	none
CCOC(=O)COc1ccc2c(=O)c(-c3ccc(OC)cc3)coc2c1	none
O=C(NC1CC1)c1ccccc1OC1CN(Cc2cccc(F)c2F)C1	none
CCCCCCCCSCCCCCCCO	none
O=C(NCCN1CCOCC1)c1ccc(-c2ccc(N3CCSCC3)nc2)cc1	KDM5B inh 28µM
COc1ccc(-c2coc3cc(OC(C)=O)ccc3c2=O)cc1	none
CC(C)NC(=O)c1cc(-c2ccc(Cl)cc2)nc2ccccc12	none
Cn1c(Cn2cccn2)nnc1C1CCCN(C(=O)c2ccoc2)C1 (stereo not given)	none
CCc1ccc(C(NC(=O)c2nn(C)c(=O)c3ccccc23)C(C)C)cc1 (stereo not given)	none
CC(=O)N1CCC(N2CC(Oc3cccc(C(=O)NCC4CC4)c3)C2)CC1	none
Cc1cccc(CCCNC(=O)C2CC(=O)N(Cc3cccnc3)C2)c1 (stereo not given)	none
CC[C@H]1CN(C(=O)NC2CCCCC2)CC[C@H]1CC(=O)Nc1ccccc1	none
CC(C)c1ccc(/C=C/C(=O)Nc2ccc(Cl)cc2C(F)(F)F)cc1	none
CCOC(=O)c1cnn(-c2cc(C)nc3c(-c4ccc(F)cc4)cnn23)c1N	none
Cc1noc(-c2ccc3c(c2)OCO3)c1C(=O)NCCCc1ccccc1	KDM5B inh 25µM
CC(=O)c1ccc(NC(=O)N[C@H]2CO[C@H]3[C@@H]2OC[C@H]3OCC(N)=O)cc1	none
COc1ccc(-c2cnc3n[nH]c(-c4ccc(F)cc4C)c3n2)cc1OC	KDM5B inh 32µM
COc1ccc(-n2nnc3c(N4CCN(C(=O)Cc5cccs5)CC4)ncnc32)cc1	none
O=C(CCc1ncc(-c2ccccc2F)o1)Nc1cccc(Br)c1	none
CC(=O)c1cccc(Nc2c3c(nc4nc(-c5cccs5)nn24)CCCC3)c1	none
